13 compounds from PubChem BioAssay (NCATS) can be followed below.

The structures appear in SMILES notation. Records with an inconclusive call do not appear. Calls of active or inactive are those of the source. Calls come from the whole dose curve; as a rule, active = well fitted inhibition curve with a large enough effect; inconclusive = small, poorly fitted or top-dose-only effect; inactive = flat fitted curve, though single readings scatter.

Holding throughout (experiment): qHTS profiling for inhibitors of Plasmodium falciparum proliferation (AID 504749); note: nearly all actives have a fitted effect of over 60% in size
What all share (settings): P. falciparum in erythrocytes, SYBR Green DNA, 72 h; series mostly up to 28.7 µM

For assay [1], the system named is 7G8. The procedure, abridged: (§1)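 Parasite proliferation within erythrocytes, 72 h exposure. Endpoint: SYBR Green I fluorescence after overnight lysis at room temperature. Controls: 0.29 uM artemisinin, DMSO.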
Assay [2] concerns AA1029. In outline: as §1
Assay [3] has as its system AS120. The procedure, abridged:
as §1

The subject of assay [4] is ATS189. In outline: as §1
In assay [5] the test system is ATS95. In outline:
as §1

The subject of assay [6] is C2A. The procedure, abridged:
as §1

Assay [7] relates to CP185. In outline: as §1
Assay [8] relates to CP191. The procedure, abridged: as §1
In assay [9] the test system is CP192. In outline: as §1
Assay [10] relates to CP194. The procedure, abridged:
as §1

Assay [11] deals with CP201. The procedure, abridged:
as §1

For assay [12], the system named is CP203. The procedure, abridged:
as §1

The test system of assay [13] is CP211. In outline: as §1
Assay [14] deals with CP215. The procedure, abridged:
as §1

The subject of assay [15] is CP217. The procedure, abridged: as §1
The subject of assay [16] is CP237. The procedure, abridged:
as §1

The test system of assay [17] is CP238. In outline: as §1
Assay [18] has as its system CP247. The procedure, abridged: as §1
The subject of assay [19] is CP250. The procedure, abridged: as §1
The test system of assay [20] is CP252. The procedure, abridged:
as §1
Potency is the fitted concentration of half-maximal effect.

With `CCCCC(CC)COS(=O)(=O)O` (configuration not stated), the Potency entry in assay [1], in [2], in [3], in assay [4], in [5] and in assay [6] was “inactive” throughout. Further, the Potency result in assay [7], in assay [8], in assay [9], in [10], in assay [11] and in [12] was “inactive” throughout. Also, the Potency entry in assay [13], in [14], in assay [15], in [16], in assay [17] and in assay [18] was “inactive” each time. The Potency result in assay [19] and in [20] was “inactive” in each case.
For the compound `C[C@H](CCC(=O)O)[C@H]1CC[C@H]2[C@@H]3CC[C@@H]4C[C@H](O)CC[C@]4(C)[C@H]3C[C@H](O)[C@]12C`, the Potency entry in assay [1], in assay [2], in assay [3], in assay [4], in assay [5] and in assay [6] was “inactive” throughout. For the same compound, the Potency result in [7], in [8], in assay [9], in assay [10], in assay [11] and in [12] was “inactive” in each case. Also, the Potency entry in [13], in [14], in assay [15], in [16], in assay [17] and in [18] was “inactive” each time. The Potency entry in [19] and in [20] was “inactive” each time.
Take `OC[C@H]1O[C@@](CO)(O[C@H]2O[C@H](CO)[C@@H](O)[C@H](O)[C@H]2O)[C@@H](O)[C@@H]1O`: the Potency result in assay [1], in [2], in assay [3], in [4], in assay [5] and in assay [6] was “inactive” in each case. Further, the Potency result in assay [7], in assay [8], in assay [9], in assay [10], in assay [11] and in [12] was “inactive” in each case. For the same compound, the Potency entry in assay [13], in [14], in [15], in assay [16], in assay [17] and in assay [18] was “inactive” each time. Further, the Potency entry in assay [19] and in [20] was “inactive” each time.
As for `Nc1nccs1`, the Potency result in assay [1], in [2], in [3], in assay [4], in [5] and in [6] was “inactive” in each case. The Potency entry in [7], in [8], in assay [9], in [10], in assay [11] and in [12] was “inactive” in each case. The Potency entry in assay [13], in assay [14], in [15], in assay [16], in assay [17] and in [18] was “inactive” each time. The Potency result in assay [19] and in assay [20] was “inactive” throughout.
Take `O=C1c2ccccc2C(=O)C1c1ccc(Cl)cc1`: the Potency result in [1], in assay [2], in [3], in [4], in assay [5] and in assay [6] was “inactive” throughout. Also, the Potency entry in assay [7], in assay [8], in [9], in assay [10], in assay [11] and in assay [12] was “inactive” each time. In addition, the Potency result in [13], in assay [14], in assay [15], in assay [16], in assay [17] and in assay [18] was “inactive” throughout. For the same compound, the Potency result in [19] and in assay [20] was “inactive” throughout.
As for `c1ccc(-n2cnnn2)cc1`, the Potency entry in [1], in [2], in assay [3], in assay [4], in assay [5] and in assay [6] was “inactive” each time. Besides, the Potency result in [7], in assay [8], in assay [9], in assay [10], in assay [11] and in assay [12] was “inactive” in each case. Further, the Potency entry in [13], in assay [14], in [15], in [16], in [17] and in assay [18] was “inactive” throughout. The Potency result in assay [19] and in assay [20] was “inactive” throughout.
Take `Cc1ncc(COP(=O)(O)O)c(CN)c1O`: the Potency result in [1], in assay [2], in assay [3], in assay [4], in assay [5] and in assay [6] was “inactive” in each case. For the same compound, the Potency entry in assay [7], in [8], in [9], in assay [10], in [11] and in assay [12] was “inactive” in each case. In addition, the Potency result in [13], in assay [14], in assay [15], in assay [16], in assay [17] and in [19] was “inactive” in each case. The Potency entry in [20] was “inactive”.
Turning to `CCN(CC)CCC(=O)N1c2ccccc2Sc2ccc(C(F)(F)F)cc21`, the Potency in assay [1] was 11.2 µM (active). For the same compound, the Potency entry in assay [2], in assay [3], in assay [4], in [5], in assay [6] and in assay [7] was “inactive” throughout. The Potency entry in [8], in assay [9], in [10], in assay [11], in assay [12] and in assay [13] was “inactive” in each case. Further, the Potency result in assay [14], in assay [15], in assay [16], in assay [17], in assay [19] and in assay [20] was “inactive” throughout.
Take `O=C(O)C1=C(CSc2nnnn2CS(=O)(=O)O)CS[C@@H]2[C@H](NC(=O)[C@H](O)c3ccccc3)C(=O)N12`: the Potency entry in [1], in assay [2], in assay [3], in assay [4], in assay [5] and in assay [6] was “inactive” throughout. Moreover, the Potency result in assay [7], in [8], in assay [9], in assay [10], in [11] and in [12] was “inactive” each time. Besides, the Potency result in [13], in [14], in assay [15], in assay [16], in assay [17] and in assay [18] was “inactive” in each case. In addition, the Potency entry in [19] and in assay [20] was “inactive” throughout.
`CC(CNC(=O)c1cccnc1)NC(=O)c1cccnc1` (configuration not stated): the Potency result in assay [1], in assay [2], in assay [3], in assay [4], in [5] and in assay [6] was “inactive” throughout. Also, the Potency entry in assay [7], in [8], in [9], in [10], in [11] and in assay [12] was “inactive” each time. Besides, the Potency entry in assay [13], in assay [14], in [15], in assay [16], in assay [17] and in assay [18] was “inactive” throughout. Also, the Potency entry in [19] and in assay [20] was “inactive” each time.
Take `COc1ccc(/C=C/C(=O)OCCC(C)C)cc1`: the Potency result in assay [1], in [2], in assay [3], in assay [4], in assay [5] and in [6] was “inactive” each time. The Potency entry in assay [7], in assay [8], in assay [9], in assay [10], in [11] and in assay [12] was “inactive” in each case. Further, the Potency entry in [13], in [14], in assay [15], in assay [16], in [17] and in [18] was “inactive” in each case. Further, in assay [20], the Potency entry is “inactive”.
As to `CCN(CC)CCOc1ccccc1OC`, the Potency entry in assay [1], in [2], in assay [3], in assay [4], in [5] and in [6] was “inactive” in each case. For the same compound, the Potency result in assay [7], in assay [8], in assay [9], in assay [10], in assay [11] and in assay [12] was “inactive” each time. For the same compound, the Potency entry in assay [13], in assay [14], in [15], in assay [16], in [17] and in [18] was “inactive” each time. In addition, the Potency result in assay [19] and in assay [20] was “inactive” throughout.
Regarding `CC(=O)NCCCS(=O)(=O)O`, the Potency entry in assay [1], in assay [2], in [3], in assay [4], in [5] and in assay [6] was “inactive” in each case. Besides, the Potency result in [7], in assay [8], in [9], in assay [10], in [11] and in assay [12] was “inactive” throughout. Moreover, the Potency entry in assay [13], in [14], in [15], in [16], in assay [17] and in assay [18] was “inactive” each time. The Potency result in assay [19] and in [20] was “inactive” in each case.
